Results taken from PubChem BioAssay AID588849 (Broad Institute, 2011).
Entries with a potency or affinity are not part of this list. Active and inactive are the calls of the source. How the calls were made is not given here.

Target: CAAX prenyl protease 2 (Homo sapiens) (UniProt Q9Y256)
Assay: inhibition of Ras-converting CAAX protease Rce1 – biochemical, yeast membranes, quenched-peptide fluorescence, cherry-pick, dose response (AID 588849)
Details: yeast membrane fractions expressing human Rce1, quenched-peptide fluorescence, 4 h; series mostly up to 10 µM

Chain of CAAX prenyl protease 2 (Homo sapiens) (Q9Y256 whole entry, looked up): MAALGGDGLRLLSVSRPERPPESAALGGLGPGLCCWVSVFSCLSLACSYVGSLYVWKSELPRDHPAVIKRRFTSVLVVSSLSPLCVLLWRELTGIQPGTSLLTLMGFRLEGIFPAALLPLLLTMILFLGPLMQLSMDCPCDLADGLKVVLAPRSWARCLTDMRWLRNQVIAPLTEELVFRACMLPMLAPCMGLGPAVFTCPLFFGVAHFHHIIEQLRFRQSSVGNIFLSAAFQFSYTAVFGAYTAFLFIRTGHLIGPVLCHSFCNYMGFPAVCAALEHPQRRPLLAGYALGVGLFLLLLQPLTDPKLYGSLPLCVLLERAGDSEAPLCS

outcome, inactive:
CC(C)CNC(=O)Nc1ccc(F)c(Cl)c1
CCCOc1ccccc1C(=O)NCCCC(=O)O
COc1cccc(CNc2nc3nc(C)cc(C)n3n2)c1
Cc1cc(C)n2cc(CSc3nncn3C)nc2n1
CCC1CCCCN1C(=O)NC(=O)c1ccccc1 (stereo not given)
COC(=O)C1CCCN1S(=O)(=O)c1ccc2ccccc2c1 (stereo not given)
COc1cccc(-c2cc(C(F)(F)F)n3ncc(S(=O)(=O)c4ccccc4)c3n2)c1
CCN(CC)CCN(C(=O)c1ccc2ccccc2c1)c1nc2cc3c(cc2s1)OCO3
CCOc1cccc(-c2c(C(=O)N/N=C/c3c(F)cccc3Cl)nnn2-c2nonc2N)c1
CCOC(=O)[C@@H]1[C@H]2COc3ccc(Br)cc3[C@@H]2N2C(=O)N(c3cccc(Cl)c3)C(=O)[C@]12C
COc1ccc(CCN(C)C(=O)c2ccc(S(=O)(=O)Nc3ccccc3C)cc2)cc1OC
CCCN(CCC)CCNC(=O)c1cc2c(-c3ccc(Cl)cc3)nn(C)c2s1
Cc1cc(C)cc(N2CC(O)=C(c3nc4ccccc4c(=O)[nH]3)C2=N)c1
CC(=O)N[C@@H](C)c1nc2ccccc2n1CCCN1CCN(c2nc(-c3ccc(C)cc3)cs2)CC1
CC(=O)Oc1ccc(C(=O)Nc2ccc(S(=O)(=O)NCC3CCCO3)cc2)cc1 (stereo not given)
CC(=O)c1ccc(-c2ccc(C(=O)N3CCC(C(N)=O)CC3)o2)cc1
Oc1c(N=NC(=S)Nc2ccccc2F)c2ccccc2n1Cc1ccccc1Cl
COC(C[C@H](O)C[C@H](O)[C@@H](C)OCc1ccccc1)OC
Cc1ccc(SCc2c(C(=O)N/N=C/c3ccccc3)nnn2-c2nonc2N)cc1
C=C(C)C1(O)OC(=O)C=C1OC (stereo not given)
